PubChem BioAssay
Calls of active or inactive are those of the source. Unless noted, no rule for the calls is given here.

Experiments:
[1] = tested on: XIP peptide (Xip251-270) binding; assay: XIP fragment 251-270 binding compounds – biochemical, small-molecule microarray, fluorescence 635/667 nm, 0.1 µg/mL protein, primary screen (AID 1182); settings: fluorescent protein binding, 635 nm, higher = more signal, called active from +8 up or from −8 down
XIP peptide (Xip251-270) = assay: compounds binding XIP fragment 251-270 – biochemical, small-molecule microarray, fluorescence 635/667 nm, 0.5 µg/mL protein, primary screen (AID 1183); settings: fluorescence 635 nm, higher = more signal
[2] = blood-stage malaria parasite viability loss – strain 3D7, DAPI fluorescence, 100 nL, primary screen (AID 1184);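 also: parasites grown inside human red blood cells in medium with human serum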; settings: P. falciparum 3D7 growth, 3 d, higher = more signal
[3] = target: Homeobox protein Hox-A13 (Mus musculus) (UniProt Q62424); assay: disruptors of Hoxa13 oligonucleotide interaction – biochemical, fluorescence polarization, labeled oligonucleotide, primary screen (AID 1185); settings: Hoxa13:DNA binding, 15 min, higher = more signal, called active from +8 up or from −8 down
Sequence of Homeobox protein Hox-A13 (Mus musculus) (Q62424 whole entry, looked up): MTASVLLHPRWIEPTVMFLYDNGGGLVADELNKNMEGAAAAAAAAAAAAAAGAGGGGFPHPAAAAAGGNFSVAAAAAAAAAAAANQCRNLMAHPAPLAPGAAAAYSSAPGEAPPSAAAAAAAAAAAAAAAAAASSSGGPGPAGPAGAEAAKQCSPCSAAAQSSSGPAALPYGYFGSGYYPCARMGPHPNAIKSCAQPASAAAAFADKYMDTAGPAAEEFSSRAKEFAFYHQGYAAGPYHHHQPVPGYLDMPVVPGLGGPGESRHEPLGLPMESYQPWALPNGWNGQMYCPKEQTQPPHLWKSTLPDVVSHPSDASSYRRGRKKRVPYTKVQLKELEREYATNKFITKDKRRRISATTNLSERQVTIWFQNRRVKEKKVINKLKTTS

[4] = blockers of DNA damage checkpoint Chk1 activation – imaging, HeLa, hydroxyurea, phospho-Chk1 antibody, percent positive cells, primary screen (AID 1186); settings: hydroxyurea-induced phospho-Chk1 immunofluorescence imaging, higher = more signal
[5] = blockers of DNA damage checkpoint Chk1 activation – imaging, HeLa, hydroxyurea, phospho-Chk1 nuclear intensity, primary screen (AID 1187); settings: hydroxyurea-induced phospho-Chk1 immunofluorescence imaging, higher = more signal

Row | Compound | composite z-score [1] | composite z-score (XIP peptide (Xip251-270)) | z-score [2] | z-score [3] | z-score [4] | z-score [5]
1 | COC(=O)[C@@]1(Cc2ccc(OC)cc2)[C@H]2c3cc(C(=O)N4CCCC4)n(Cc4c(CO)[nH]cc(C)c4=O)c3C[C@H]2CN1C(=O)c1ccccc1 | 1.1 (inactive) | 0.523 | -1.56 | -5.39 (inactive) | -0.166 (inactive) | 0.0081 (inactive)
2 | NCCCCCCNC(=O)[C@@H]1C[C@@H]2C(=O)N3CCC[C@H]3C(=O)N2[C@@H]1c1cccc(OCCO)c1 | 2.08 (inactive) | 0.2 | -0.772 | -4.9 (inactive) | -0.705 (inactive) | -0.405 (inactive)
3 | O=C1C[C@@](C(=O)O)(c2ccc([N+](=O)[O-])cc2)[C@@H](c2ccc(CO)cc2)N1C1CCCCC1 | 0.803 (inactive) | 0.73 | -1.13 | -4.33 (inactive) | -0.119 (inactive) | 0.0584 (inactive)
4 | COc1ccc(NN2C(C(O)c3ccc(I)cc3)C=CC3C(=O)N(C4CCCCC4)C(=O)C32)cc1 (configuration not stated) | 1.63 (inactive) | 0.618 | -0.684 | -3.31 (inactive) | 0.0831 (inactive) | -0.481 (inactive)
5 | Cc1ccc(S[C@]2(C(=O)NCCCN(C)C)CC(=O)N(Cc3ccccc3C(F)(F)F)[C@@H]2c2ccc(CO)cc2I)cc1 | 0.223 (inactive) | 0.82 | 0.306 | -2.71 (inactive) | 0.0909 (inactive) | 0.675 (inactive)
6 | CCCCCCc1nc(Cc2cc(OC)c(OC)c(OC)c2)cc2c1[Si](C(C)C)(C(C)C)O[C@H]2c1ccccc1 | -0.0565 (inactive) | 0.103 | -2.34 | -3.15 (inactive) | 0.252 (inactive) | -0.409 (inactive)
7 | COc1cc(C(O)C2C=CC3C(=O)N(c4ccccc4)C(=O)C3N2Nc2ccccc2)cc(OC)c1OC (configuration not stated) | 1.1 (inactive) | 0.746 | 0.808 | -3.96 (inactive) | -0.153 (inactive) | -0.522 (inactive)
8 | COc1cc(CO)cc(I)c1O[C@H]1C=C(C(=O)NCCO)C[C@@H]2O[C@H]12 | 0.28 (inactive) | 0.347 | -1.41 | -7.29 (inactive) | 0.552 (inactive) | 0.361 (inactive)
9 | COc1ccc([Si](C)(C)[C@H]2[C@H](CCO)O[C@@]3(C(=O)N(Cc4ccc(NC(=O)[C@H](C)O)cc4)c4ccccc43)[C@@H]2C)cc1 | 3.4 (inactive) | 0.596 | -2.7 | -4.86 (inactive) | -0.704 (inactive) | -0.43 (inactive)
10 | COc1ccc(C(=O)Nc2ccc(CN3C(=O)[C@@]4(O[C@@H](CCn5cc(CCO)nn5)[C@H]([Si](C)(C)c5ccc(OC)cc5)[C@H]4C)c4ccccc43)cc2)cc1 | 1.04 (inactive) | 0.561 | -2.71 | -3.79 (inactive) | -0.989 (inactive) | -1.13 (inactive)
11 | O=C1O[C@@H](c2ccccc2)[C@@H](c2ccccc2)N2[C@@H](c3ccc(OCCO)cc3)[C@]3(C(=O)Nc4ccc(C#CC5(O)CCCCCC5)cc43)[C@@H](C(=O)O)[C@H]12 | 2.23 (inactive) | 0.688 | -0.0628 | -6.03 (inactive) | -0.167 (inactive) | 0.0604 (inactive)
12 | O=C1O[C@H](c2ccccc2)[C@H](c2ccccc2)N2[C@H]1[C@@H](C(=O)O)[C@]1(C(=O)Nc3ccc(C#CCCO)cc31)[C@H]2c1ccc(OCCO)cc1 | 0.671 (inactive) | 0.856 | -0.481 | -5.39 (inactive) | -0.255 (inactive) | -0.132 (inactive)
13 | CCOC(=O)C1=CC[C@@H](c2ccccc2)N(S(=O)(=O)c2ccc(C)cc2)[C@H]1c1ccccc1I | -0.0622 (inactive) | 0.77 | -2.07 | -1.19 (inactive) | 0.0035 (inactive) | -0.763 (inactive)
14 | O=C1C[C@]2(c3ccc([N+](=O)[O-])cc3)C(=O)N(C3CC3)c3cc(CO)ccc3[C@H]2N1C1CCCCC1 | -0.217 (inactive) | 0.205 | 1.47 | -1.16 (inactive) | -0.214 (inactive) | -0.771 (inactive)
15 | CCOC(=O)C[C@H]1[C@H](OC(=O)c2ccccc2-c2ccccc2)[C@@H](NC(=O)C2CCCCC2)c2cc(OCCCO)ccc2N1C(=O)c1ccc2ccccc2n1 | 0.181 (inactive) | 0.727 | 0.433 | -3.33 (inactive) | 0.0664 (inactive) | -0.108 (inactive)
16 | Cc1ccc(F)cc1S(=O)(=O)N[C@H]1CCN(Cc2ccc(OC(C)C)cc2)C1 | 0.479 (inactive) | 0.338 | 0.646 | -5.72 (inactive) | -0.0604 (inactive) | 0.581 (inactive)
17 | C=C(COC)/C(=C/C[C@H](OC(C)=O)c1ccccc1OCCO)c1cc(C(=O)OC)ccc1OC | 0.117 (inactive) | 0.788 | -2.75 | -4.27 (inactive) | -1.15 (inactive) | -1.14 (inactive)
